Our source for the AC50 and outcome values is PubChem BioAssay (EPA / NIEHS).

Calls of active or inactive are those of the source. How the source made its calls: active means hit-call score of the fitted dose curve at least 0.9, where 1 is the maximum; inactive means score below 0.9.

This assay in a line: ATG_NRF2_ARE_CIS: Attagene CIS-FACTORIAL HepG2 Assay for human Nuclear Factor Erythroid 2 Related Factor 2 (NFR2) response to Antioxidant Response Elements (ARE) (AID 2282992). The note with it: HepG2 Attagene ARE/NRF2 reporter, transcription factor activity; actives raise or lower the signal. The procedure: ATG_CIS is a cell-based, multiplexed-readout assay that uses HepG2, a human liver cell line, with measurements taken at 24 hours after chemical dosing in a 24-well plate.ATG_NRF2_ARE_CIS is one of 52 assay component(s) measured or calculated from the ATG_CIS assay. It is designed to make measurements of mRNA induction, a form of inducible reporter, as detected with fluorescence intensity signals by Reverse transcription polymerase chain reaction (RT-PCR) and Capillary electrophoresis technology.Data from the assay component ATG_NRF2_ARE_CIS was analyzed into 1 assay endpoint. This assay endpoint, ATG_NRF2_ARE_CIS, was analyzed with bidirectional fitting relative to DMSO as the negative control and baseline of activity. Using a type of inducible reporter, measures of mRNA for gain or loss-of-signal activity can be used to understand the reporter gene at the transcription factor-level as they relate to the gene NFE2L2. Furthermore, this assay endpoint can be referred to as a primary readout, because this assay has produced multiple assay endpoints where this one serves a reporter gene function. To generalize the intended target to other relatable targets, this assay endpoint is annotated to the dna binding intended target family, where the subfamily is basic leucine zipper.
Human liver HepG2 cells are transiently transfected with multiple reporter transcription units (MRTUs) in 6-well plates using FuGene 6 reagent (Roche; 3 ml FuGene/1 mg DNA). The MRTU constructs are regulated by a cis-regulating element (promoter). […] A major difference between the CIS and TRANS system is that in CIS activities of endogenous TFs are measured, whereas the TRANS assay evaluates changes in activities of exogenous, chimeric NR-Gal4 proteins. […] At the end of 24 hour incubation, total RNA was isolated using TriZol reagent (Invitrogen). The isolated RNA is then reverse-transcribed using oligo(dT) primer and Mo-MLV reverse transcriptase (Invitrogen) with DNAse I (Ambion) treatment for 30 min. The one-tenth of the produced cDNA was amplified by PCR using Taq DNA polymerase (Invitrogen) and two reporter sequence-specific primers. The PCR products were fluorescently labeled by primer extension with 6-arboxyfluorescein (6-FAM) 5'-labeled reporter sequence-specific primer (2 min at 95 C, 20 s at 68 C and 10 min at 72 C) and these products were digested with 5U of HpaI (New England Biolabs) for 2h at 37 C. The fragments were purified using Qiaquick PCR columns (Qiagen), analyzed on an ABI 3130xL genetic analyzer (Applied Biosystems) with peak positions identified by using a set of X-rhodamine (ROX)-labeled MapMarker1000 molecular weight standards (BioVentures). The raw capillary electrophoresis data was processed using Attagraph software (Attagene).
A word on the AC50: it is the concentration giving half of the maximal activity seen. For the compound `c1ccc(CN(Cc2ccccc2)Cc2ccccc2)cc1`, the AC50 is 100 µM (active).
As to `CC(=O)c1ccccn1`, the result was inactive.
In the case of `CCOc1ccc(NC(=O)CC(C)O)cc1` (stereo not given), the call was inactive.
Consider `Cc1ccc(OC(=O)c2ccccc2O)cc1`, for which the AC50 is 51.2 µM (active).
With `CC(=O)c1c(C)c([N+](=O)[O-])c(C(C)(C)C)c([N+](=O)[O-])c1C`, the compound was called inactive.
As for `OCC(O)c1ccccc1` (stereo not given), the call was inactive.
Still for that read-out and setting: the entry for `CCOc1ccccc1O` is “inactive”; for `CCCCOCC` it is “inactive”.
Turning to `CCCCCCCCCCCCCC(=O)OCC(O)CO` (stereo not given), the AC50 is 112 µM (active).
`Cc1ccc(-c2ccccc2)cc1`: the compound was called inactive.
Still for that read-out and setting: the result for `CN(C)c1cccc(O)c1` reads “inactive”.
On to `CC[N+](C)(CC)CC`, for which the compound was classed as inactive.
`CCCCCCCCN1CCCC1=O`: the AC50 was 66.8 µM (active).
`O=c1[nH]c(=O)c2cn[nH]c2[nH]1`: the compound was classed as inactive.
Turning to `C[C@@H]1CCN(C(=O)[C@H](CCCN=C(N)N)NS(=O)(=O)c2cccc3c2NC[C@H](C)C3)[C@@H](C(=O)O)C1`, the compound was called inactive.
On to `CCCCCC(=O)CC`, for which the outcome was inactive.
Same read-out and setting: the result for `CCO/C=C1\N=C(c2ccccc2)OC1=O` reads “inactive”; that for `CN(C)CCOC(C)(c1ccccc1)c1ccccn1` (stereo not given), “inactive”; that for `CC1=C(Br)C(=O)C(Br)=C/C1=C(/c1ccccc1S(=O)(=O)O)c1cc(Br)c(O)c(Br)c1C`, “inactive”.
Consider `CCCCCc1ccco1`, for which the AC50 was 31.9 µM (active).
Consider `C=CC(=C)CCCC(C)(C)OC(C)=O`, for which the compound was called inactive.
Still for that read-out and setting: the entry for `CCC1(c2ccccc2)C(=O)NCNC1=O` is “inactive”.
On the same count and under the same terms, the result for `Cc1ccc(S(N)(=O)=O)cc1` reads “inactive”; that for `Cc1c(Cl)cccc1[N+](=O)[O-]`, “inactive”; that for `CC(O)C1CCCCC1` (stereo not given), “inactive”.
On to `O=C(O)c1cccnc1C(=O)O`, for which the result was inactive.
On the same count and under the same terms, the entry for `CC1(C)COCN1` is “inactive”.
In the case of `CCCCCCCC(=O)OCC(O)CO` (stereo not given), the result was inactive.
Still for that read-out and setting: the result for `COC(C)(C)CC(C)=O` reads “inactive”.
For the compound `CC(C)NCC(O)COc1ccc(CC(N)=O)cc1` (stereo not given), the concentration at half-maximal activity (AC50) was 61.5 µM (active).
Turning to `CCc1ccc(O)c(OC)c1`, the result was inactive.
Turning to `COc1ccc(CCN2CCC(Nc3nc4ccccc4n3Cc3ccc(F)cc3)CC2)cc1`, the AC50 was 1.99 µM (active).
As for `O=CCc1ccccc1`, the compound was classed as inactive.
For the compound `C1CCOC1`, the call was inactive.
Regarding `COc1cccc(OC)c1O`, the call was inactive.
Regarding `CCOC(=O)COC(=O)c1cc(Oc2ccc(C(F)(F)F)cc2Cl)ccc1[N+](=O)[O-]`, the outcome was inactive.
Same read-out and setting: the result for `O=Cc1ccccc1S(=O)(=O)O` reads “inactive”.
On the same count and under the same terms, the result for `ON=C1CCCCC1` reads “inactive”.
For the compound `C=C[Si]1(C)O[Si](C)(C=C)O[Si](C)(C=C)O[Si](C)(C=C)O1` (stereo not given), the AC50 was 12 µM (active).
With `CCCCCCC(C)(C)S`, the compound was classed as inactive.
